Measurements as given in PubChem BioAssay AID1671202 (University of Kansas High Throughput Screening Laboratory, 2021).
“And” between values parts separate entries of the source, which are not always exact repeats. Identical values can stand only once. Hit rate of the full screen: of about 190,000 compounds, about 6,900 (3.6%) were called active. Shown is part of a subset that was picked to be rich in actives. Values without a mark were called inactive. Cut-off read from the data, not from the text of the source: active = inhibition above about 50%; inactive = the rest.

target: Huntingtin (Homo sapiens) (UniProt P42858); test: mutant huntingtin-calmodulin interaction inhibitors – biochemical, AlphaScreen, primary screen (AID 1671202); details: AlphaScreen His-mHTT/GST-CaM binding, luminescence; at 15 µM, hits give high values;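 note: 0% = both proteins with DMSO and 100% = one protein alone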
Sequence (P42858 whole entry, looked up, stated change not applied): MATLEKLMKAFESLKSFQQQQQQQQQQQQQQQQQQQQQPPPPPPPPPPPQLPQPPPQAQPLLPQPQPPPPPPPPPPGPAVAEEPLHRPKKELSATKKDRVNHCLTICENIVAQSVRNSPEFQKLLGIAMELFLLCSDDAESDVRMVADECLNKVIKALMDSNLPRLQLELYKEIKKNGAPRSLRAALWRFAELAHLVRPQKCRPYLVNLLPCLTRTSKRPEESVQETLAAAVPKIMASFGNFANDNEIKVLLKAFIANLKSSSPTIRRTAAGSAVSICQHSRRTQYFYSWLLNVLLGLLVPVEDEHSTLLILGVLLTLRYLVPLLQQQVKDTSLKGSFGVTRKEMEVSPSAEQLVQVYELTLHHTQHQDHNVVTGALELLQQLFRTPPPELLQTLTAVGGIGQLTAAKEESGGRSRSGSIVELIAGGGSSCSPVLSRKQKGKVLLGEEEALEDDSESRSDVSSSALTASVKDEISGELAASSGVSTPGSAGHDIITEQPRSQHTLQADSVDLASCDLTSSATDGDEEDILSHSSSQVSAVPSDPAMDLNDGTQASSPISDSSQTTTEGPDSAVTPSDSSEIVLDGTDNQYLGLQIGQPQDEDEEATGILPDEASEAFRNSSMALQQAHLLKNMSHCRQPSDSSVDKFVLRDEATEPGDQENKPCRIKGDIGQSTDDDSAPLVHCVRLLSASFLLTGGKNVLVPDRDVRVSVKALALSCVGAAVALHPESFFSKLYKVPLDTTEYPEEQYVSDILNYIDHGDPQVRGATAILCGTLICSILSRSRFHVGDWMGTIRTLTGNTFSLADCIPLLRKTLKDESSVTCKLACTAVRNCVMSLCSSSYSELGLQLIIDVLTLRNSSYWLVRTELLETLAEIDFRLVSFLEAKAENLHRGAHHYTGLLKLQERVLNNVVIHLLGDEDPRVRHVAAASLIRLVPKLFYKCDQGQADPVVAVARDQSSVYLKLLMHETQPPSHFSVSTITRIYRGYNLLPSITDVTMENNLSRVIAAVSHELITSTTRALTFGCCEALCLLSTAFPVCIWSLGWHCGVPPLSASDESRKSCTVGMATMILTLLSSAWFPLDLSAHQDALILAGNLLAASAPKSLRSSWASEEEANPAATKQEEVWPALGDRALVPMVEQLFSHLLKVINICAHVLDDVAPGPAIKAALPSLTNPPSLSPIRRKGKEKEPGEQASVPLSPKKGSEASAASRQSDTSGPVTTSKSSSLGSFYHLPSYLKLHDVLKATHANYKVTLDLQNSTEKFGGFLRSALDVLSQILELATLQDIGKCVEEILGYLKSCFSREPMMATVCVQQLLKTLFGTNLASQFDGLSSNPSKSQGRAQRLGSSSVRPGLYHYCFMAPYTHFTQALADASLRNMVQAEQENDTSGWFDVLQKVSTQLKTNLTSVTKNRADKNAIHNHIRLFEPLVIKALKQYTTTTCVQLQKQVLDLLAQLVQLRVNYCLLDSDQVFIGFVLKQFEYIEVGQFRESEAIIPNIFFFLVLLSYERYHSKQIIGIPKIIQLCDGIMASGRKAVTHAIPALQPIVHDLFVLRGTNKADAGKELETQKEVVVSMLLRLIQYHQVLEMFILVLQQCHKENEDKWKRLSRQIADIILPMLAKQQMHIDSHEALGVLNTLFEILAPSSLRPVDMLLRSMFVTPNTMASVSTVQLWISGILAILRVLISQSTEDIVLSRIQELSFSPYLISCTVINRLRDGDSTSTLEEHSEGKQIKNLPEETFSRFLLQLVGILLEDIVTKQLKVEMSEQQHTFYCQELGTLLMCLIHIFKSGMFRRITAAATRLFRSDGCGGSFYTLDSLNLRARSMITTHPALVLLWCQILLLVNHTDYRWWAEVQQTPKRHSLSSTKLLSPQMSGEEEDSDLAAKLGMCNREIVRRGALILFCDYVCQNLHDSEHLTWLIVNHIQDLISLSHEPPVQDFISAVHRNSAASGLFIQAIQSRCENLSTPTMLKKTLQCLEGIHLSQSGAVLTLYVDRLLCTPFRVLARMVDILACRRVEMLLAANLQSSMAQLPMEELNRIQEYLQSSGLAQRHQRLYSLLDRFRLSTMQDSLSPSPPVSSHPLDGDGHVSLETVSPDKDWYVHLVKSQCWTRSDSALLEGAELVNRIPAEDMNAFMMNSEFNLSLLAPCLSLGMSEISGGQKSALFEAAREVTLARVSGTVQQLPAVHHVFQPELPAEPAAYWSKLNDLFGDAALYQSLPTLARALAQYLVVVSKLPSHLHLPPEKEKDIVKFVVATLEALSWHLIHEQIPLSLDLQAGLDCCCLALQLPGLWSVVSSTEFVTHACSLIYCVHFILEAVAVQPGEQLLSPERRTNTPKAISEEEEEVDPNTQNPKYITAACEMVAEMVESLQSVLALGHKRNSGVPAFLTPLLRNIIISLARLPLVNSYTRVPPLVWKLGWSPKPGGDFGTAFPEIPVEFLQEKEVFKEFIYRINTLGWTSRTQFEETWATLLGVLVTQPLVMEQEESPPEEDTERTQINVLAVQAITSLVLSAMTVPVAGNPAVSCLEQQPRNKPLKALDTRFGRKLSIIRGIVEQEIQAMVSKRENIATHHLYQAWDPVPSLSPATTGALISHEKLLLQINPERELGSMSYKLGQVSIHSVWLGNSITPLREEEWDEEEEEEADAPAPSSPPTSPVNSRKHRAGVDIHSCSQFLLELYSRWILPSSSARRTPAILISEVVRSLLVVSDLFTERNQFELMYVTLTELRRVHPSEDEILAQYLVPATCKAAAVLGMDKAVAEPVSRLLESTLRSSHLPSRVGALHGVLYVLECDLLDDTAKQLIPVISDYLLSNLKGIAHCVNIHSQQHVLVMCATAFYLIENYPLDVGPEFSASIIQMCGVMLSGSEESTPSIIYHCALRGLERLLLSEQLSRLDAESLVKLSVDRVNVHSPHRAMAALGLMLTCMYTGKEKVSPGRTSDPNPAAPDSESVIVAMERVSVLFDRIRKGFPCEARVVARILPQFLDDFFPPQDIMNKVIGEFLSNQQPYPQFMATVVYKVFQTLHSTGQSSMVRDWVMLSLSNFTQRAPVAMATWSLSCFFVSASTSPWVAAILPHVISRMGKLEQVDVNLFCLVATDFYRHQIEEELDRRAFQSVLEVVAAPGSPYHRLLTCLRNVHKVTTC

| Structure (SMILES) | inhibition |
| --- | --- |
| Cc1ccc(Sc2nccnc2N2CCC(C(=O)N3CCN(C)CC3)CC2)cc1 | 10.6% |
| COc1ccc(-n2nc3c(c2NC(=O)c2ccccc2Cl)CSC3)cc1 | 22% |
| O=C(c1ccc(F)cc1)N1CCCC1c1ccccc1F (stereo not given) | -8.08% |
| CC(=O)N(C)C1(C(=O)NC2CCCCC2)CCCCC1 | 4% |
| CC(C)C[C@@H](CO)N1CCN(Cc2ccc(O)cc2)CCC1=O | -0.4% |
| c1ccc2c(c1)CC1(CCCCC1)N=C2N1CCOCC1 | -5.33% |
| COc1ccc(Cl)cc1C(=O)N1CCn2c(C)nnc2C1 | -9.2% |
| CC(=O)N(C)CC(=O)N1N=C(c2cccs2)CC1c1ccccc1Cl (stereo not given) | 1.2% |
| CCOC(=O)N1CCC(c2nnc(Cc3ccc(OC)cc3)s2)CC1 | -8.5% |
| Brc1ccc(CSc2cccc3cccnc23)cc1 | 54% (active) |
| C[C@H]1[C@H](NC(=O)c2cccc(N(C)C)c2)CC[C@@]23CCCN2C(=O)CCC[C@@H]13 | -15.6% |
| COc1ccc(C(=O)Nc2ccc(-n3nncc3-c3ccccc3)cc2)cc1OC | 57% (active) |
| Cc1ccc2nc(/C(C#N)=C/c3cc(Cl)cc4c3OCOC4)[nH]c2c1 | -7% |
| O=C(c1cccc(-n2cnnn2)c1)N1CCN(c2ccc(-c3cccs3)nn2)CC1 | 2.8% |
| COc1ccc(CN2CCN(Cc3cc(OC)c(OC)c(OC)c3)CC2)cc1 | 2.6% |
| COCc1noc(C2CCCCN2CC(=O)NCc2cccs2)n1 (stereo not given) | 0.04% |
| CCN(CC)S(=O)(=O)N1CCC(C(=O)NCc2cccnc2)CC1 | -11% |
| CC1CCC2(CC1)NC(=O)N(CC(=O)NCc1ccco1)C2=O (stereo not given) | 1.16% |
| COCCOCC1CCN(C(=O)c2cccc(N(C)C)c2)CC1 | -11.5% |
| CNC(=O)C(=O)Nc1ccc(OC)cc1 | 2% |
| O=C(CSc1nnc(-c2ccco2)c(-c2ccco2)n1)Nc1ccc(Br)cc1 | 79% (active) |
| COc1cc2c(-c3ccccc3)c(C)oc2cc1CN1CCN(c2ncccn2)CC1 | 62.2% (active) |

| Structure (SMILES) | inhibition |
| --- | --- |
| CCOc1cc(/C=C2\C(=O)NN(c3cccc(Cl)c3)C2=O)ccc1O | 8% |
| COc1cc(C(=O)N2CCC(Cc3ccccc3)CC2)c([N+](=O)[O-])cc1OC | 54.1% (active) |
| COc1ccc(N2CCN(CC(O)COC3CC4CCC3(C)C4(C)C)CC2)cc1 (stereo not given) | 64.3% (active) |
| CC(C)C(=O)Oc1ccc2c(c1)OC(=Cc1ccco1)C2=O | 42.1% |
| N#Cc1ccc(C2Oc3ccccc3C3CC(c4ccccc4)=NN32)cc1 (stereo not given) | 14% and 1.44% |
| O=c1[nH]c2c(c(=O)[nH]1)C(c1cc([N+](=O)[O-])ccc1N1CCOCC1)O2 (stereo not given) | 3% |
| COc1ccc(NC(=O)c2cc(S(=O)(=O)NCCc3ccc(Cl)cc3)ccc2F)cc1 | 20% |
| COc1ccc(C2=NN(C(C)=O)C(c3cc4cc(C)ccc4nc3Cl)C2)cc1OC (stereo not given) | -3% |
| COc1ccc(NS(=O)(=O)c2ccc(N3C(=O)CCC3=O)cc2)c(OC)c1 | -10.9% |
| Cc1ccc2c(c1)C(=O)N1CCCCC1C(=O)N2CC(=O)NCCN1CCCCCC1 (stereo not given) | 75% (active) |
| COc1ccc(CNC(=O)C2CC(=O)N(c3ccc(OCc4ccc(F)cc4)cc3)C2)cc1 (stereo not given) | -13.8% |
| Cc1ccn2c(-c3csc(Nc4ccc(C(=O)O)cc4)n3)c(C)nc2c1 | -2% |
| CCOC(=O)C1CCc2sc(NC(=O)C3COCC(=O)N3Cc3ccccc3)nc21 (stereo not given) | 64.1% (active) |
| CCCN1C(=O)COc2ccc(-c3noc(-c4ccccc4C(F)(F)F)n3)cc21 | -2.1% |
| CN1CCC2(CC1)N=C(c1ccc3c(c1)OCO3)CC(c1cc(Cl)ccc1O)N2 (stereo not given) | 16% |
| COc1cc(CNc2ccc(F)cc2)ccc1OCc1ccccc1 | 55.7% (active) |
| O=C(c1ccco1)N1CCN(c2ccc([N+](=O)[O-])cc2)CC1 | 0.2% |
| COc1ccc(C2C(C(=O)Nc3ccc(Cl)cc3)=C(C)Nc3nnnn32)cc1 (stereo not given) | 23% |
| O=C(COc1ccc(Br)cc1)Nc1ccc2c(c1)OCO2 | 0.4% |
| COc1cccc(C=C2Oc3c(ccc(O)c3CN(C)Cc3ccccc3)C2=O)c1OC | 93.1% (active) |
| CCN(CCCNC(=O)C1CC(=O)N(C2CCCCCCC2)C1)c1cccc(C)c1 (stereo not given) | 53% (active) |
| CC1CCN(c2ccc([N+](=O)[O-])c(SCCO)c2)CC1 | 24% |

| Structure (SMILES) | inhibition |
| --- | --- |
| COc1cccc(Nc2nc(-c3ccc(Cl)cc3)cs2)c1 | 82.2% (active) |
| COc1ccccc1C(=O)N1CCCC2(C1)Nc1cccnc1NC2=NCc1ccccc1 (stereo not given) | 1.03% |
| COc1ccc(CC(=O)Nc2c3c(nc4c2CCC4)CCCC3)cc1OC | 2% |
| Oc1ccc(Cl)cc1C1CC(c2ccccc2)=NC2(CCNCC2)N1 (stereo not given) | 7.96% |
| CC1(C)Cc2ccccc2-c2nc(NCCO)n(Cc3ccccc3)c(=O)c21 | 15% |
| O=C1C2C(C(=O)N1c1ccccc1[N+](=O)[O-])C1C=CC2C12CC2 (stereo not given) | 3% |
| O=C(NCCC1=CCCCC1)C1CCCN(Cc2nc(-c3ccncc3)no2)C1 (stereo not given) | -3.8% |
| C=C(C)CN(CC)Cc1cccc(OC)c1OC | -4.5% |
| O=C(CCC(=O)N1CC2CCCN2c2ccccc21)NCCCN1CCCCC1 (stereo not given) | 7.41% |
| O=C1OC(/C=C/c2cccc(Cl)c2Cl)=NC/1=C\c1coc2ccccc2c1=O | 6% |
| O=C(Nc1ccc(N2CCN(C(=O)C3CCCC3)CC2)nc1)c1ccc(F)cc1F | 1.5% |
| O=C1NC(c2ccncc2)Nc2sc3c(c21)CCCC3 (stereo not given) | 16% |
| Cc1oc2c(Cl)c(Cl)c(O)cc2c1[N+](=O)[O-] | 32% |
| NCCN1C(=O)c2[nH]nc(-c3ccccc3)c2C1c1ccccc1 (stereo not given) | 9% |
| COc1cccc(CN2COc3ccc4c(c3C2)OC(=Cc2ccc(OC)c(OC)c2OC)C4=O)c1 | 35.7% |
| CC(=O)Nc1nc(C)c(-c2csc(Nc3ccc(S(N)(=O)=O)cc3)n2)s1 | 52.1% (active) |
| COc1ccccc1NC(=O)N1CCC2(CC1)NC(=O)c1cc(F)ccc1N2C | -0.74% |
| CCn1c(C2CCN(C(=O)Nc3ccc(Br)c(C)c3)C2)nc2cccnc21 (stereo not given) | 25.2% |
| Cc1nc(-c2cccs2)c(CCC(=O)Nc2cccc3cccnc23)s1 | 8.1% |
| Cc1oc(C2CCN(S(=O)(=O)c3ccc(F)cc3)CC2)nc1C(=O)N1CCOCC1 | -2.14% |
| O=C(c1ccc2c(c1)OCO2)N1CCOCC1 | 1% |
